# Test results reported in PubChem BioAssay (Tox21).
# Where “and” joins values, the source holds several entries; their conditions need not be identical. Equal entries are not always repeated. Inconclusive results are not listed. A call without a number means that no potency is given here. Where a structure was tested more than once in an assay, its records may differ in their call. Calls of active or inactive are those of the source. Unless noted, the call rests on the fitted dose curve; in most records, active means well fitted curve in the direction sought with a large enough effect in the repeat runs; inconclusive means weak or mixed curves; inactive means no such curve, though single readings can be large; an effect the other way counts as inactive or inconclusive.
# Experiments:
# [1] = qHTS assay to identify aromatase inhibitors - cell viability counter screen (AID 743084);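 further: cells stimulated with testosterone during compound exposure; nearly all actives have a fitted effect of over 55% in size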; further: potency means the concentration at half of the fitted maximal effect
# [2] = molecular target: Aryl hydrocarbon receptor (Homo sapiens) (UniProt P35869); assay: qHTS assay to identify small molecule that activate the aryl hydrocarbon receptor (AhR) signaling pathway (AID 743085); further: nearly all actives have a fitted effect of over 15% in size; further: potency means the concentration at half of the fitted maximal effect;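 on activation: HG2L7.5c1 human HepG2 liver cells with stably integrated DRE-driven firefly reporter; series mostly up to about 70 µM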
# Aryl hydrocarbon receptor (Homo sapiens), sequence (P35869 whole entry, looked up): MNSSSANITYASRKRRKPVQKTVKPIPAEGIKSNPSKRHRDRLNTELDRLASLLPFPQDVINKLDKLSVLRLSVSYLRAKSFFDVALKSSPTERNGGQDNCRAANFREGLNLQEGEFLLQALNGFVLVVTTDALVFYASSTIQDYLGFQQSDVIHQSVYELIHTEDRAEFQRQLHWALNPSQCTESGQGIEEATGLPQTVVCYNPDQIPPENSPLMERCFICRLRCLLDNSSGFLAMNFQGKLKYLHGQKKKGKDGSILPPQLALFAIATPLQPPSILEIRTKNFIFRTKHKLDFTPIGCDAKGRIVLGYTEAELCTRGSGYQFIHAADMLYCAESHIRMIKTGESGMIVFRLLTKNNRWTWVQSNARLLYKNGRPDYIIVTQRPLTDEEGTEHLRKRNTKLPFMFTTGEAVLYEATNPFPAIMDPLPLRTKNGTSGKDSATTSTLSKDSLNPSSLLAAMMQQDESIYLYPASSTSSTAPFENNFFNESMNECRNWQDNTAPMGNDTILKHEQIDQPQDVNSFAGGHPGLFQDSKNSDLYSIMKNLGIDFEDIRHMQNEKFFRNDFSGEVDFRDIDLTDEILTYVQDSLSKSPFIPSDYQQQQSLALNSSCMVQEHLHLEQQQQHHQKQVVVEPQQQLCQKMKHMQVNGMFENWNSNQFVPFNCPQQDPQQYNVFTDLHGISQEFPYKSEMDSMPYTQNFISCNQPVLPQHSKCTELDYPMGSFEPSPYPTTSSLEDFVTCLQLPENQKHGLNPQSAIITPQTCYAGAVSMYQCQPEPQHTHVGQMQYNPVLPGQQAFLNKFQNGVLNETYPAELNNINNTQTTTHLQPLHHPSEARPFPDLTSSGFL
# Summary of the method: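 Luminescence read-out: ONE-Glo reagent, 30 min at room temperature, in HG2L7.5c1 HepG2 reporter cells treated 24 h at 37C. Viability was measured beforehand by CellTiter-Fluor fluorescence after 30 min at 37C.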
# [3] = qHTS assay to identify small molecule that activate the aryl hydrocarbon receptor (AhR) signaling pathway - cell viability counter screen (AID 743086); further: nearly all actives have a fitted effect of over 45% in size; further: potency means the concentration at half of the fitted maximal effect
# Summary of the method: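 HepG2-AhR-luc (HG2L7.5c1) cells, 4000/well, were preincubated 5 h at 37C, exposed to compound in qHTS format for 24 hr at 37C, then given CellTiter-Fluor for 30 min; viability was read as fluorescence in the reporter wells.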
# [4] = qHTS assay for small molecule agonists of the antioxidant response element (ARE) signaling pathway (AID 743202; active means well fitted activation curve with a large enough effect in the signal ratio in the repeat runs, not every such curve was filed as active; the % refers to the signal ratio; further: potency means the concentration at half of the fitted maximal effect)
# Summary of the method: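 Read-out: LiveBLAzer B/G FRET substrate fluorescence after 2 h at room temperature, following 16 h compound treatment at 37 C of HepG2 cells carrying an ARE-driven beta-lactamase reporter.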
# [5] = qHTS assay for small molecule agonists of the antioxidant response element (ARE) signaling pathway - cell viability counter screen (AID 743203; calls by dose curve; further: nearly all actives have a fitted effect of over 55% in size; further: potency means the concentration at half of the fitted maximal effect)
# Summary of the method: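 ARE-bla HepG2 cells were plated, rested 5 h at 37C/5% CO2, then exposed to compounds in DMSO for 16 h. Viability was read as CellTiter-Glo luminescence after 30 min at room temperature, in the same wells as the ARE screen.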
# [6] = qHTS assay for small molecule activators of the heat shock response signaling pathway - cell viability counter screen (AID 743209); further: nearly all actives have a fitted effect of over 50% in size; further: potency means the concentration at half of the fitted maximal effect
# Summary of the method: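 HSE-bla HeLa cells plated overnight, then exposed to Tox21 compounds (23 nL in DMSO) for 5 h at 37 C. After the bla reporter read, CellTiter-Glo was added in the same wells and luminescence read after 30 min at room temperature.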
# [7] = molecular target: Peroxisome proliferator-activated receptor gamma (Homo sapiens) (UniProt P37231); assay: qHTS assay to identify small molecule antagonists of the peroxisome proliferator-activated receptor gamma (PPARg) signaling pathway (AID 743191; calls by dose curve; further: series mostly up to about 63 µM; nearly all actives have a fitted effect of over 30% in size)
# Peroxisome proliferator-activated receptor gamma (Homo sapiens), sequence (P37231 whole entry, looked up): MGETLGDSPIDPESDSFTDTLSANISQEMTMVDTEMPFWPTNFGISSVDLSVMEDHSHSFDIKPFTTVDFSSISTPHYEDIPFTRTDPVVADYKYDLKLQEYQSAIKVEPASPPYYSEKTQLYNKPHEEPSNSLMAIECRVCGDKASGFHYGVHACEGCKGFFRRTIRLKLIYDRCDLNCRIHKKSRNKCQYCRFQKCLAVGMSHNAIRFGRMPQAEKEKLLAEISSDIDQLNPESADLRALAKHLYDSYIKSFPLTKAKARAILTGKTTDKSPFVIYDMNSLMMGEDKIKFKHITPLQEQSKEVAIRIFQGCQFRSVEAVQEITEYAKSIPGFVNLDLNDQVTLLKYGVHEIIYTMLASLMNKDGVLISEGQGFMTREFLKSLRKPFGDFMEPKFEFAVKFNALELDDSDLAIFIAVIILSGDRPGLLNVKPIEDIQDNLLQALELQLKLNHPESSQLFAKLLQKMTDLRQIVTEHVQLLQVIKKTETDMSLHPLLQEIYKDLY
# Summary of the method: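 GeneBLAzer PPARg UAS-bla HEK293H cells carrying a UAS-driven beta-lactamase reporter were plated at 3000 cells/well, preincubated 5 h at 37C, then given compound for 17 h at 37C; LiveBLAzer B/G FRET substrate was read after 1 h at room temperature.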
# [8] = qHTS assay to identify small molecule antagonists of the peroxisome proliferator-activated receptor gamma (PPARg) signaling pathway - cell viability counter screen (AID 743194); further: nearly all actives have a fitted effect of over 55% in size
# Summary of the method: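 PPARg-UAS-bla HEK293H cells were plated, rested 5 h at 37 C, then treated with compounds plus rosiglitazone (50 nM final) for 17 h at 37 C; viability was then read by CellTiter-Glo luminescence after 30 min at room temperature.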
# [9] = qHTS assay for small molecule activators of the heat shock response signaling pathway (AID 743210; active means well fitted activation curve with a large enough effect in the signal ratio in the repeat runs, with a control signal flat, not every such curve was filed as active; the % refers to the signal ratio; further: series mostly up to about 63 µM)
# Summary of the method: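 HSE-bla HeLa cells (beta-lactamase reporter under heat shock response elements) were exposed to compounds for 5 h at 37 C, then loaded with LiveBLAzer B/G FRET substrate for 2.5 h at room temperature before fluorescence reading.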
# [10] = molecular target: Peroxisome proliferator-activated receptor gamma (Homo sapiens) (UniProt P37231); assay: qHTS assay to identify small molecule agonists of the peroxisome proliferator-activated receptor gamma (PPARg) signaling pathway (AID 743094; active means well fitted activation curve with a large enough effect in the signal ratio in the repeat runs, not every such curve was filed as active; the % refers to the signal ratio; further: potency means the concentration at half of the fitted maximal effect)
# Summary of the method: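 GeneBLAzer PPARg UAS-bla HEK293H cells were plated, rested 5 h, then exposed to compounds for 17 h at 37C. Beta-lactamase activity was read by LiveBLAzer B/G FRET substrate fluorescence after 1 h at room temperature.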
SMILES,Potency [1],Potency [2],Potency [3],Potency [4],Potency [5],Potency [6],Potency [7],Potency [8],Potency [9],Potency [10]
OCCN1CCN(CCCN2c3ccccc3C=Cc3ccccc32)CC1,29.8 µM (active) and inactive,inactive,10.6 µM (active) and 26.6 µM (active),inactive,inactive,inactive,–,–,–,–
C#Cc1cccc(Nc2ncnc3cc(OCCOC)c(OCCOC)cc23)c1,inactive,2.66 µM (active),–,–,inactive,inactive,inactive,inactive,inactive,–
Cc1oc(-c2ccccc2)nc1CCOc1cccc2c1ccn2CCC(=O)O,27.3 µM (active),inactive,–,–,inactive,inactive,–,inactive,inactive,0.0174 µM (active)
CNCCCN1c2ccccc2CCc2ccccc21,inactive,inactive,inactive,–,29.8 µM (active),inactive,–,–,inactive,–
ClCCOCCOCCCl,inactive,inactive,–,inactive,inactive,inactive,inactive,inactive,inactive,inactive
CCCCO,inactive,inactive,inactive,–,inactive,inactive,–,–,inactive,–
Cc1cccc(Nc2ccccc2)c1,inactive,inactive,inactive,–,inactive,inactive,–,–,inactive,–
CCCCCCCC#N,inactive,–,inactive,inactive,inactive,–,inactive,inactive,–,inactive
Cc1cc(N)c2cc(NC(=O)Nc3ccc4nc(C)cc(N)c4c3)ccc2n1,inactive,–,inactive,–,–,–,–,–,–,–
CN(C)CCN(Cc1ccc(Cl)cc1)c1ccccn1,inactive,inactive,–,inactive,inactive,inactive,–,–,inactive,inactive
CCCNCC(O)COc1ccccc1C(=O)CCc1ccccc1 (stereo not drawn),inactive,inactive,–,–,inactive,inactive,–,–,inactive,–
CCC(=O)O[C@]1(C(=O)CCl)[C@@H](C)C[C@H]2[C@@H]3CCC4=CC(=O)C=C[C@]4(C)[C@@]3(F)[C@@H](O)C[C@@]21C,inactive,–,inactive,–,inactive,inactive,inactive,inactive,inactive,inactive
C=CC(=O)OCCOCCOCCOCCOC(=O)C=C,13.8 µM (active) and 19.2 µM (active),inactive,–,24.5 µM (active) and 27.1 µM (active),inactive,34.8 µM (active),–,inactive,–,–
CCN(CC)CCNC(=O)c1cc(Br)c(N)cc1OC,inactive,–,inactive,inactive,inactive,inactive,inactive,inactive,inactive,inactive
CCc1c(C(=O)NN2CCCCC2)nn(-c2ccc(Cl)cc2Cl)c1-c1ccc(Br)cc1,inactive,inactive,inactive,–,–,inactive,–,–,–,–
CC1(c2ccccc2)OC(C(=O)O)=CC1=O (stereo not drawn),inactive,–,inactive,inactive,inactive,inactive,inactive,inactive,–,inactive
CN(C)C(=O)NC1(c2ccccc2)CCN(CC[C@@]2(c3ccc(F)c(F)c3)CN(C(=O)c3ccccc3)CCO2)CC1,inactive,inactive,–,–,inactive,inactive,inactive,inactive,inactive,–
CNCCCCOc1ccccc1Cc1ccccc1,inactive,inactive,–,–,29.8 µM (active),inactive,–,inactive,inactive,inactive
O=C1OC(CN2CCOCC2)CN1/N=C/c1ccc([N+](=O)[O-])o1 (stereo not drawn),inactive,inactive,inactive,29.8 µM (active),inactive,inactive,–,–,inactive,–
COc1cc2nc(N(C)CCCNC(=O)C3CCCO3)nc(N)c2cc1OC (stereo not drawn),inactive,–,inactive,23.7 µM (active),inactive,inactive,inactive,–,inactive,inactive
Nc1c(CC(=O)O)cccc1C(=O)c1ccc(Br)cc1,inactive,inactive,inactive,–,–,inactive,–,inactive,–,–
CCN(CC)CCOC(=O)C(c1ccccc1)C1CCCCC1 (stereo not drawn),inactive,–,inactive,inactive,inactive,inactive,inactive,–,–,inactive
Cc1oc2c(NC(=O)c3c(Cl)cccc3Cl)cccc2c1C(C)(C)O,inactive,8.63 µM (active),inactive,–,–,inactive,–,inactive,inactive,–
CCC(CC)Nc1ccc(C)c(C)c1,inactive,–,inactive,inactive,inactive,inactive,inactive,inactive,–,inactive
O=C1OC(=O)C2C3C=CC(C3)C12 (stereo not drawn),inactive,inactive,–,–,inactive,inactive,–,inactive,inactive,inactive
COc1ccnc(CS(=O)c2nc3ccc(OC(F)F)cc3[nH]2)c1OC (stereo not drawn),inactive,–,inactive,–,inactive,inactive,inactive,inactive,inactive,inactive
